ELG1 genotoxic – genotoxicity induction in ELG1-luciferase HEK293T cells | HEK293T ELG1-luciferase reporter, luminescence, 16 h | Potency, µM (titrated, usually from 46 µM), without a hit: top-dose activity change, positive = activation, usual class: activators | 330,000 compounds, 1.3% hits | AID 504466; note: % of control where 0% means no effect; nearly all actives have a fitted effect of over 60% in size
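DMSO vehicle served as control against compound-treated ELG1-luciferase HEK293T cells; exposure lasted 16 hr at 37 °C and 5% CO2, followed by ONE-Glo luminescence detection after 30 min.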
ELG1 DNA repair – ELG1-dependent DNA repair inhibition; HEK293T ELG1-luciferase reporter, luminescence, 16 h; DNA damage induced by 5-fluorouridine; Potency, µM (series often up to 46.1 µM), for the others: at the top dose activity change, negative = inhibition, most hits filed as inhibitors; 330,000 compounds, 2.3% hits; AID 504467; note: % is set by controls: 0 for no effect and ±100 for the full control effect; nearly all actives have a fitted effect of over 55% in size
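Step one: seed 2,000 cells per well. Step two: pin-transfer compound or DMSO alongside 5-fluorouridine. Step three: incubate 16 hr, 37 °C, 5% CO2. Step four: add ONE-Glo, wait 30 min, read luminescence.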
FLuc counter – counter-screen for miR-21 project: firefly luciferase inhibitors or activators; P08659; purified FLuc, Km substrates, luminescence inhibition; Potency, µM (series often up to 57.5 µM), inactives show at the top dose activity change, negative = inhibition, usual class: inhibitors; 360,000 compounds, 6.9% hits; AID 588342;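 note: plate controls were vehicle for no effect and reference inhibitor for full effect; nearly all actives have a fitted effect of over 55% in size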
Target sequence (P08659 whole entry, looked up): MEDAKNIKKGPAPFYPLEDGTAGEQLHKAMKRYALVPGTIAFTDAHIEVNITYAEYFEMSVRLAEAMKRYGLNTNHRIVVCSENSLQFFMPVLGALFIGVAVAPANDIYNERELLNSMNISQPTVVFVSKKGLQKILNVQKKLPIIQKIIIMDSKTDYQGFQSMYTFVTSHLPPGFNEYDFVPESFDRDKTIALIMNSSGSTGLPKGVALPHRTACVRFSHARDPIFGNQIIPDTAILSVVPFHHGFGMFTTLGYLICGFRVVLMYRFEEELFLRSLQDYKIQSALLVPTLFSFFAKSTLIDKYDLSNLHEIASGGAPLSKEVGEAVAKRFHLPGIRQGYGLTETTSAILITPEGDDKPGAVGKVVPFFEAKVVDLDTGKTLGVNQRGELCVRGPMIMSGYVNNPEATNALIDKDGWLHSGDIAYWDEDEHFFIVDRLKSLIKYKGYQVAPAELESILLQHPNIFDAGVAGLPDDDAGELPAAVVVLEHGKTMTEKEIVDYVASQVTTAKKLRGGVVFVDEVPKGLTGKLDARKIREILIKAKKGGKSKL
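Purified P. pyralis luciferase (10nM final) with 10uM D-luciferin and 10uM ATP (Km levels) in 50mM Tris acetate pH 7.5, 10mM Mg acetate, 0.01% Tween-20, 0.05% BSA; qHTS 6-point titration, ~60 µM downward; luminescence read.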
Rab9 promoter act – activators of Rab9 promoter. Huh7 Rab9 promoter-luciferase reporter, luminescence, 24 h. Potency, µM (highest dose often 9.22 µM), for the others: at the top dose activation, negative = inhibition, actives largely listed as activators. 320,000 compounds, 2.8% hits; note: % of control where 0% means no effect; nearly all actives have a fitted effect of over 60% in size
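Cell-based reporter: Huh7 stable for Rab9 promoter-driven luciferase, plated in reduced-serum medium with 10% FBS at 1500 cells/well, compound-treated 24 h at 37 °C, luminescence read after 10 min reagent.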
SMN2 splice up – enhancers of SMN2 splice variant expression; 210,000 compounds, 2.8% hits; HEK293 SMN2-luciferase splicing reporter, luminescence, 30-36 h; Potency, µM (top dose mostly 46.1 µM), for the others: at the top dose activity change, positive = activation, actives largely listed as activators; AID 1458; note: % of control where 0% means no effect; nearly all actives have a fitted effect of over 55% in size
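HEK293 cells carry an SMN2 […]–luciferase reporter in which exon 7 inclusion puts luciferase in frame. Cells were plated 10-12 h before compound addition, then incubated 30-36 h at 37C. ONE-Glo luminescence was read; sodium butyrate at 4.5 mM final served as control.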
NPC1 promoter act – NPC1 promoter activation. Huh7 NPC1 promoter luciferase reporter, 24 h. Potency, µM (doses to about 9.22 µM), without a hit: at the highest dose activation, actives largely listed as activators. 320,000 compounds, 2.4% hits. AID 485313; note: % of control where 0% means no effect; nearly all actives have a fitted effect of over 60% in size
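Luciferase expression driven by the NPC1 promoter was measured in stably transfected Huh7 cells after a 24 h compound incubation, using a luciferase reagent and a luminescence read.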
* marks the source's active call; other numbers are inactive results; ? = inconclusive; . = no result given; [ ] = another dose, or the depositor's remark. Most compounds without a hit are left out; they make up all but 9.2% or so of the library. Calls come from the whole dose curve; as a rule, active = well fitted curve in the direction sought with a large enough effect; inconclusive = small, poorly fitted or top-dose-only effect, or another doubt; inactive = no such curve, though single readings can be large; an effect the other way counts as inactive or inconclusive. Potency is the fitted concentration of half-maximal effect.

SMILES	ELG1 genotoxic	ELG1 DNA repair	FLuc counter	Rab9 promoter act	SMN2 splice up	NPC1 promoter act
COc1ccc(-n2nc(C(=O)NCC(=O)N3CCOCC3)c3ccccc3c2=O)cc1Cl	0%	-9%	11µM*	0%	.	-4%
CCNC(=O)C1CCN(c2nc3ccccc3nc2C(F)(F)F)CC1	.	.	6%	.	.	.
COc1ccc(C(=O)/C=C/c2ccc(F)cc2)c(OC(=O)c2ccc([N+](=O)[O-])cc2)c1	?	?	9.5µM*	-2%	4%	12%
CC(NC(=O)COC(=O)CC(c1ccccc1)c1ccccc1)c1ccccc1 (centres undefined)	-3%	-15%	12%	0%	-7%	-1%
Cc1ccc(NC(=O)c2cc3c(s2)CCC3)cc1S(=O)(=O)N1CCOCC1	-15%	23µM*	13µM*	-4%	-36%	4%
CSc1ccc(/C=N/NC(=O)c2cccs2)cc1	?	?	1.7µM*	1.8µM*	.	2.2µM*
CC(C)(C)NC(=O)CSc1nc2ccc(NC(=O)CSc3nnnn3Cc3ccccc3)cc2s1	-12%	2.9µM*	?	-14%	-93%	-9%
COCCCn1[nH]c2c3c(ccc2c1=O)C(=O)c1ccccc1C3=O	-10%	26µM*	?	10%	20%	17%
CCOc1ccc(N(CC(=O)N2CCOCC2)S(=O)(=O)c2ccc(SC)cc2)cc1	-5%	9%	0%	-1%	.	1%
COc1cc(Cl)ccc1OCc1cc(C(=O)NC(C)Cc2cccnc2)no1 (centres undefined)	5%	?	8.5µM*	?	.	?
COc1ccc(NC(=O)Nc2cccc3ccccc23)cc1OC	8%	2%	-8%	-1%	.	-2%
CCN(CC)S(=O)(=O)c1ccc(OCC2CCCCO2)c([N+](=O)[O-])c1 (centres undefined)	-1%	-12%	3%	1%	.	0%
C=CCn1c(COc2cccc(C)c2C)nnc1SCC(=O)N1CCN(c2ccccc2)CC1	-2%	21µM*	-6%	-6%	-51%	3%
N/C(=N\OS(=O)(=O)c1ccc(Cl)cc1)c1ccccn1	23µM*	?	-19%	23%	-6%	20%
Cn1nc(C(=O)NCc2cccc(F)c2)cc1C(=O)NCc1cccc(F)c1	-2%	12µM*	1%	-10%	.	-3%
O=C(NC(=S)Nc1ccc(N2CCCCC2)c(Cl)c1)c1ccc2c(c1)OCCO2	-13%	-13%	?	-30%	-54%	-24%
COc1ccc(OC)c(NC(=O)c2cc3c(=O)oc4ccccc4c3s2)c1	.	.	2%	.	6%	.
CC1CC1C(=O)OCc1cc(=O)n2cc(Br)ccc2n1 (centres undefined)	?	?	9.5µM*	3.5µM*	13%	2.5µM*
COc1cc(NC(=O)c2ccc(S(=O)(=O)N(C)c3ccccc3OC)cc2)cc(OC)c1	-7%	15µM*	.	.	.	.
CC(/C=C1\SC(=S)N(CC(=O)N2CCN(c3ccccc3)CC2)C1=O)=C\c1ccccc1	-2%	-2%	1%	-5%	-1%[1.84 µM]	-2%
C/C(CC(=O)NC12CC3CC(CC(C3)C1)C2)=N\NC(=O)c1ccc(C)cc1	2%	2%	6%	-4%	.	-3%
Cc1nc2ccccc2c(=O)n1/N=C/c1cccs1	1%	?	-17%	?	8%	12%
CN(CC(=O)Nc1ccccc1Br)C(=O)CN1CCN(Cc2ccc(Cl)cc2)CC1	-1%	-16%	2%	-1%	.	-1%
NC(=O)c1ccccc1OCC(=O)N1CCCC1c1ccc2c(c1)OCCCO2 (centres undefined)	2%	27%	3%	-1%	.	1%
NC(=O)C(=O)N/N=C/c1c(F)c(F)c(F)c(F)c1F	-2%	-7%	0%	0%	-3%	-2%
SMILES	ELG1 genotoxic	ELG1 DNA repair	FLuc counter	Rab9 promoter act	SMN2 splice up	NPC1 promoter act
COc1cccc(NC(=O)N2CCN(c3nnnn3-c3ccccc3)CC2)c1	-5%	12%	-7%	-6%	-28%	2%
CN(C)c1ccc(NC(=O)c2ccc([N+](=O)[O-])cc2Cl)cc1	?	?	4.3µM*	3.2µM*	10µM*	2.5µM*
O=C(Nc1ccccc1C(=O)O)c1ccc(NC(=O)C2CCCO2)cc1 (centres undefined)	3%	10%	6.7µM*	-2%	.	-4%
Cc1ccc(C(=O)N/C(=C\c2ccc(-c3cc(Cl)ccc3Cl)o2)C(=O)NCc2cccnc2)cc1	5%	?	19µM*	?	8%	?
O=C(COC(=O)C1CCN(c2ccc(C(F)(F)F)cn2)CC1)NCc1ccc(F)cc1	1%	4%	4%	1%	.	-1%
COc1ccc(Cn2c(C(=O)O)c(CNC3CCC(C)CC3)c3ccc(C)cc32)cc1 (centres undefined)	.	.	-6%	.	.	.
COc1ccc(C2CC(c3ccccc3)=NN2c2ccc(S(N)(=O)=O)cc2)cc1OC (centres undefined)	1%	-20%	-1%	-3%	-1%	-5%
Cc1[nH]c2ccccc2c1/C=N/Nc1ccc([N+](=O)[O-])cc1	-1%	-18%	?	0%	.	0%
COc1cccc(C(=O)NC2CC3CCCC(C2)N3CC(=O)Nc2ccccc2C(F)(F)F)c1 (centres undefined)	-39%	?	-3%	2%	.	3%
Cc1ccc(/C(N)=N/OC(=O)Cc2cccc3ccccc23)cc1	2%	-6%	-13%	-4%	7%	0%
O=C(Nc1nnc(SCc2ccccc2F)s1)C1=COCCO1	10µM*	?	17µM*	3.5µM*	.	2.5µM*
CCOc1ccc(Nc2nc(-c3sc(N)nc3C)cs2)cc1	10%	4%	15µM*	26%	.	?
CCOC(=O)CNc1c(-c2ccc(O)cc2)nc2ccccn12	4%	17%	?	24%	-1%	3%
CCOc1ccc(C(=O)N/N=C/c2ccc(-c3ccc(S(=O)(=O)Nc4ncccn4)cc3)o2)cc1	5%	11%	19µM*	-1%	13%	8%
COc1ccc(-c2nc(CSCC(=O)NCc3ccc4c(c3)OCO4)c(C)o2)cc1OC	-5%	?	0%	1%	-62%	-2%
Nc1c(Cl)ncnc1N/N=C/c1ccc(O)cc1	?	?	13µM*	20%	.	-3%
COC(=O)c1c(-c2ccsc2)sc2ccc(-c3cc(OC)c(OC)c(OC)c3)cc12	-5%	9.2µM*	.	.	.	.
COc1ccccc1NC(CC(=O)c1ccccc1)C(=O)OCC(=O)c1ccc(C)c(C)c1 (centres undefined)	2.1µM*	?	3µM*	19%	8.9µM*	16%
Cc1noc(C)c1COC(=O)c1ccc2ccccc2n1	2%	1%	-9%	5%	-4%	-3%
O=C(/C=C/c1cccc(Cl)c1)c1nc2ccccc2[nH]1	24%	?	2.7µM*	1%	-100%	-2%
CCOC(=O)c1sc(=N)n(-c2ccc(OC)cc2)c1C	?	?	19µM*	26%	14%	30%
CCCCn1c(N)c(N(CC(C)C)C(=O)CSc2n[nH]c(-c3ccc(C)cc3)n2)c(=O)[nH]c1=O	4%	?	11µM*	0%	.	1%
CC(=O)CSc1ncnc2nc[nH]c12	-3%	-7%	1%	0%	-19%	-5%
